Measured values as given in PubChem BioAssay AID1159580 (chemical genetic matrix, 2015).
Values joined by “and” are separate entries in the source; they are usually repeats but may differ in a detail not shown here. Equal values may be shown once. About 2,000 (36%) of roughly 5,500 compounds were called active. About 18% were inconclusive and are not listed. Rule as the data show it: active = normalized growth mostly below about 0.91 (no sharp cut-off); inconclusive = no clear call, values can overlap the other calls; inactive = mostly above about 0.92. The list shows a part of the results.

Assay: chemical genetic growth profiling, strain panel (AID 1159580);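 also: tested at 20 µM; growth read once vehicle control cultures reached saturation at 30 °C; 1 = growth at the plate median or of vehicle wells; lower values mean less growth of the strain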
Settings: growth OD

Measured: normalized growth

CCN(CCCCOC(=O)c1ccc(OC)c(OC)c1)C(C)Cc1ccc(OC)cc1 (stereo not drawn)
inactive: S. cerevisiae deletion strains, locus YAL013W, strain DEP1, active compounds read low 0.982 | S. cerevisiae deletion strains, locus YBR021W, strain FUR4, active compounds read low 0.989 | S. cerevisiae deletion strains, locus YBR229C, strain ROT2, active compounds read low 0.95 | S. cerevisiae deletion strains, locus YCL029C, strain bik1, active compounds read low 0.99 | S. cerevisiae deletion strains, locus YDL035C, strain GPR1, active compounds read low 0.972 | S. cerevisiae deletion strains, locus YDL074C, strain BRE1, active compounds read low 0.987 | S. cerevisiae deletion strains, locus YDL101C, strain DUN1, active compounds read low 0.988 | S. cerevisiae deletion strains, locus YDL134C, strain PPH21, active compounds read low 0.988 | S. cerevisiae deletion strains, locus YDL185W, strain tfp1, active compounds read low 0.991 | S. cerevisiae deletion strains, locus YDL192W, strain arf1, active compounds read low 0.982 | S. cerevisiae deletion strains, locus YDR101C, strain arx1, active compounds read low 0.995 | S. cerevisiae deletion strains, locus YDR150W, strain NUM1, active compounds read low 0.96 | S. cerevisiae deletion strains, locus YDR162C, strain NBP2, active compounds read low 0.977 | S. cerevisiae deletion strains, locus YDR318W, strain mcm21, active compounds read low 0.999 | S. cerevisiae deletion strains, locus YDR388W, active compounds read low 0.998 | S. cerevisiae deletion strains, locus YDR502C, strain sam2, active compounds read low 0.98 | S. cerevisiae deletion strains, locus YEL061C, strain CIN8, active compounds read low 0.979 | S. cerevisiae deletion strains, locus YER110C, active compounds read low 0.963 | S. cerevisiae deletion strains, locus YER155C, strain BEM2, active compounds read low 0.999 | S. cerevisiae deletion strains, locus YER167W, strain BCK2, active compounds read low 0.989 | S. cerevisiae deletion strains, locus YGL078C, strain dbp3, active compounds read low 0.997 | S. cerevisiae deletion strains, locus YGL086W, strain mad1, active compounds read low 0.965 | S. cerevisiae deletion strains, locus YGL248W, strain PDE1, active compounds read low 0.98 | S. cerevisiae deletion strains, locus YGR078C, strain PAC10, active compounds read low 0.995 | S. cerevisiae deletion strains, locus YGR135W, strain pre9, active compounds read low 1.02 | S. cerevisiae deletion strains, locus YGR229C, strain SMI1, active compounds read low 0.978 | S. cerevisiae deletion strains, locus YGR252W, strain gcn5, active compounds read low 0.937 | S. cerevisiae deletion strains, locus YHR030C, strain SLT2, active compounds read low 0.989 and 0.965 | S. cerevisiae deletion strains, locus YHR079C, strain IRE1 (second series), active compounds read low 0.992 | S. cerevisiae deletion strains, locus YHR079C, strain IRE1, active compounds read low 0.956 | S. cerevisiae deletion strains, locus YHR094C, strain hxt1, active compounds read low 0.989 | S. cerevisiae deletion strains, locus YHR129C, strain ARP1, active compounds read low 0.993 | S. cerevisiae deletion strains, locus YHR200W, strain rpn10, active compounds read low 0.992 | S. cerevisiae deletion strains, locus YIL066C, strain RNR3, active compounds read low 0.968 | S. cerevisiae deletion strains, locus YIL073C, strain SPO22, active compounds read low 0.986 | S. cerevisiae deletion strains, locus YIL125W, strain kgd1, active compounds read low 0.985 | S. cerevisiae deletion strains, locus YIR030C, strain dcg1, active compounds read low 0.978 | S. cerevisiae deletion strains, locus YJL095W, strain BCK1, active compounds read low 1.03 and 0.98 | S. cerevisiae deletion strains, locus YJL134W, strain LCB3, active compounds read low 0.979 | S. cerevisiae deletion strains, locus YJL168C, strain set2, active compounds read low 0.995 | S. cerevisiae deletion strains, locus YJL187C, strain SWE1 (second series), active compounds read low 1 | S. cerevisiae deletion strains, locus YJR043C, strain POL32, active compounds read low 1.01 | S. cerevisiae deletion strains, locus YJR066W, strain TOR1, active compounds read low 0.913 | S. cerevisiae deletion strains, locus YJR075W, strain HOC1, active compounds read low 0.98 | S. cerevisiae deletion strains, locus YKL009W, strain mrt4, active compounds read low 0.95 | S. cerevisiae deletion strains, locus YKL068W, active compounds read low 0.998 | S. cerevisiae deletion strains, locus YKL085W, strain MDH1 (second series), active compounds read low 0.987 | S. cerevisiae deletion strains, locus YKL085W, strain MDH1, active compounds read low 0.987 | S. cerevisiae deletion strains, locus YKL190W, strain CNB1, active compounds read low 0.99 | S. cerevisiae deletion strains, locus YKR001C, strain vps1, active compounds read low 0.988 | S. cerevisiae deletion strains, locus YLR039C, strain RIC1, active compounds read low 0.983 | S. cerevisiae deletion strains, locus YLR058C, strain SHM2, active compounds read low 0.967 | S. cerevisiae deletion strains, locus YLR102C, strain apc9, active compounds read low 0.993 | S. cerevisiae deletion strains, locus YLR113W, strain HOG1, active compounds read low 0.956 | S. cerevisiae deletion strains, locus YLR262C, strain YPT6, active compounds read low 0.937 | S. cerevisiae deletion strains, locus YLR268W, strain sec22, active compounds read low 1.07 | S. cerevisiae deletion strains, locus YLR330W, strain CHS5, active compounds read low 0.977 | S. cerevisiae deletion strains, locus YLR342W, strain FKS1 (second series), active compounds read low 0.985 | S. cerevisiae deletion strains, locus YLR371W, strain rom2, active compounds read low 0.972 | S. cerevisiae deletion strains, locus YLR418C, strain cdc73, active compounds read low 0.956 | S. cerevisiae deletion strains, locus YML016C, strain PPZ1, active compounds read low 0.978 | S. cerevisiae deletion strains, locus YML032C, strain rad52, active compounds read low 1 | S. cerevisiae deletion strains, locus YML124C, strain tub3, active compounds read low 0.985 | S. cerevisiae deletion strains, locus YMR078C, strain ctf18, active compounds read low 0.987 | S. cerevisiae deletion strains, locus YMR223W, strain ubp8, active compounds read low 0.971 | S. cerevisiae deletion strains, locus YMR263W, strain SAP30, active compounds read low 0.978 | S. cerevisiae deletion strains, locus YMR307W, strain GAS1, active compounds read low 1.01 | S. cerevisiae deletion strains, locus YNL067W, strain RPL9B, active compounds read low 1.01 | S. cerevisiae deletion strains, locus YNL128W, strain TEP1, active compounds read low 0.968 | S. cerevisiae deletion strains, locus YNL153C, strain GIM3, active compounds read low 1 | S. cerevisiae deletion strains, locus YNL183C, strain NPR1, active compounds read low 0.9 | S. cerevisiae deletion strains, locus YNL233W, strain BNI4, active compounds read low 0.996 | S. cerevisiae deletion strains, locus YNL250W, strain rad50, active compounds read low 0.987 | S. cerevisiae deletion strains, locus YNL271C, strain bni1, active compounds read low 0.999 | S. cerevisiae deletion strains, locus YNL298W, strain CLA4, active compounds read low 0.99 | S. cerevisiae deletion strains, locus YNL307C, strain MCK1, active compounds read low 0.983 | S. cerevisiae deletion strains, locus YNL322C, strain KRE1, active compounds read low 0.982 | S. cerevisiae deletion strains, locus YNR052C, strain pop2, active compounds read low 1.01 | S. cerevisiae deletion strains, locus YOL006C, strain TOP1, active compounds read low 0.966 | S. cerevisiae deletion strains, locus YOL012C, strain htz1 1.08 | S. cerevisiae deletion strains, locus YOL147C, strain pex11, active compounds read low 0.987 | S. cerevisiae deletion strains, locus YOR061W, strain CKA2, active compounds read low 0.974 | S. cerevisiae deletion strains, locus YOR069W, strain VPS5, active compounds read low 0.986 | S. cerevisiae deletion strains, locus YOR136W, strain idh2, active compounds read low 0.981 | S. cerevisiae deletion strains, locus YOR144C, strain elg1, active compounds read low 0.991 | S. cerevisiae deletion strains, locus YOR184W, strain ser1, active compounds read low 0.974 | S. cerevisiae deletion strains, locus YOR231W, strain MKK1, active compounds read low 0.964 | S. cerevisiae deletion strains, locus YOR316C, strain cot1, active compounds read low 0.992 | S. cerevisiae deletion strains, locus YPL055C, strain LGE1, active compounds read low 0.963 | S. cerevisiae deletion strains, locus YPL241C, strain CIN2, active compounds read low 0.989 | S. cerevisiae deletion strains, locus YPL256C, strain CLN2, active compounds read low 0.961 | S. cerevisiae deletion strains, locus YPR119W, strain clb2, active compounds read low 0.987 | S. cerevisiae deletion strains, locus YPR141C, strain kar3, active compounds read low 0.979 | S. cerevisiae deletion strains, locus YPR163C, strain tif3, active compounds read low 0.992 | S. cerevisiae deletion strains, locus YPR167C, strain met16, active compounds read low 0.997 | S. cerevisiae deletion strains, strain wtn01, active compounds read low 1.01 | S. cerevisiae strains, strain wild type, active compounds read low 0.98

COc1ccc(CCCOc2cc(CCn3ccnc3)ccc2OC)cc1
inactive: S. cerevisiae deletion strains, locus YER002W, strain NOP16, active compounds read low 1.03
